Data published in PubChem BioAssay AID720542 (National Center for Advancing Translational Sciences (NCATS), 2013).
The campaign covered roughly 360,000 compounds. About 740 (0.21%) were called active. Inconclusive results (about 2%) are left out. The entries come from a sample that favours actives as a whole. A call without a number means that no potency is given here. A number with no mark means an inactive call. The call rests on the fitted dose curve; in most records, active means well fitted inhibition curve with a large enough effect; inconclusive means small, poorly fitted or top-dose-only effect; inactive means no such curve, though single readings can be large or run the other way.

Each molecule was assayed on Plasmodium falciparum AMA1 (3D7) - RON2 peptide interaction (assay: qHTS for Inhibitors of AMA1-RON; Towards Development of Antimalarial Drug Lead: Primary Screen). Conditions: AlphaScreen AMA1-biotinylated RON2 peptide binding; series mostly up to 58.2 µM.
Excerpt: Plasmodium, the causative agent of malaria, is one of the world's deadliest parasitic diseases. Currently there is no vaccine available and there is widespread resistance to common anti-malarial drugs. This warrants novel, alternative approaches for developing improved therapy. During infection, one such essential interaction is between two parasite proteins, the apical membrane antigen1 (AMA1) that is translocated onto the merozoite surface and the rhoptry neck protein 2 (RON2), which is transferred to the red blood cells (RBC) membrane during invasion (Besteiro et.al., 2009). Recently, the Miller lab has shown that the interaction between AMA1 and RON2 is essential for junction formation of the parasite with the host cell (Srinivasan et.al., 2011). The binding of the RON2 peptide to the hydrophobic pocket in AMA triggers the formation of the moving junction which provides a firm anchor for the parasite to pull itself into the RBC using its actin-myosin motor; an irreversible step that commits the parasite for invasion. Only one AMA1 and RON2 genes exists in Plasmodium and there are no alternate pathways. Moreover, the region corresponding to RON2 peptide is conserved in all P. falciparum isolates for which sequences are available. The key residues in the AMA1 hydrophobic pocket that binds RON2 are also conserved and indicate a functional constraint governing this essential step in invasion since a short RON2 peptide (RON2L) corresponding to the binding region on AMA1 is sufficient to compete with the native RON2 protein and inhibits invasion (Tonkin et.al, 2011). Therefore, developing small molecule inhibitors of this interaction offers a promising target opening a new arena for anti-malarial therapeutics drug design.
In collaboration with the Miller lab, a quantitative High Throughput Screen using the AlphScreen technology was developed using a recombinant his-tagged AMA1 and a biotinylated RON2 peptide. This fluorescent screen was assayed against the NIH Molecular Libraries Small Molecule Repository (MLSMR). Inhibition of this protein-protein interaction is the desired outcome of this assay. However, due the limitations of this AlphaScreen assay, a large number of artifacts were observed. An AlphaScreen counterscreen was run to identify the true inhibitors, triage compound activity, and weed out false positives.
NIH Chemical Genomics Center [NCGC]
NIH Molecular Libraries Probe Centers Network [MLPCN]
Assay Submitter (PI): Louis Miller, National Institute of Allergy and Infectious Disease (NIAID)
Two microliters of his-tagged AMA1 3D7 allele protein (final concentration 25 nM) was dispensed into a 1,536-well assay plate. Small molecules and positive control peptides were pin-transferred (23 nL or 46 nL) via Kalypsys pin-tool equipped with a 1,536-pin array, resulting in final compound and peptide concentration ranges of 91.5 nM - 57.2 µM, and 15.6 nM - 2.00 µM, respectively. Unlabeled RON2 peptide or R1 peptide ([…]) that specifically binds the 3D7 AMA1 was used as a positive control that inhibited the binding of RON2L to AMA1. After 15 minutes incubation, 1 uL of biotinylated RON2 peptide (final concentration 25 nM) or buffer were dispensed and the assay plate was incubated for an additional 30 minutes at room temperature and protected from light. This was followed by an addition of 1 uL mixture of donor and acceptor beads (10 ug/mL final concentrations for each). The plates were incubated for 30 min at room temperature and read using the EnVision(R) plate reader (PerkinElmer). Maximum inhibition response was normalized to the positive control signal while no inhibition response was normalized to the DMSO treated wells.
Further: nearly all actives have a fitted effect of over 45% in size.
Potency means the concentration at half of the fitted maximal effect.

SMILES | Potency | activity change, negative = inhibition
COCCOC(=O)C1=C(C)NC(=O)NC1c1cc2c(cc1Br)OCO2 (stereo not drawn) | inactive | –
COc1cccc(N(CC(=O)NC2CCCC2)C(=O)Cn2nnc(-c3ccc(C)cc3)n2)c1 | inactive | –
CN(C)c1ccc(CSc2ccccc2)cc1 | 8.91 µM (active) | –
CCCCN(C(=O)c1ccc(OC(F)(F)F)cc1)c1c(N)n(CCC)c(=O)[nH]c1=O | inactive | –
O=C(O)CCCN1C(=O)c2ccccc2Sc2ncccc21 | inactive | –
CSc1nnc2c(n1)OC(c1cn(C)c3ccccc13)N(C(C)=O)c1ccccc1-2 (stereo not drawn) | inactive | –
CC(C)CC(=O)N1CCN(Cc2ccccc2Br)CC1 | 20 µM (active) | –
C=CCn1c(SCc2c(C(=O)OC)sc(N)c2C(=O)OC)nnc1-c1ccc(Cl)cc1 | inactive | –
CC1(C)CC(=O)c2cnc3nc4ccccc4n3c2C1 | inactive | –
Cc1ccc(OCC(=O)Nc2cccc3c2CCCC3)cc1C | inactive | –
COc1ccc(OC)c(C2C3=C(N=c4s/c(=C\c5cccc(O)c5)c(=O)n42)c2ccccc2CC3)c1 (stereo not drawn) | inactive | –
Cc1c(S(=O)(=O)NCc2ccccc2)c(=O)n(C)c(=O)n1C | inactive | –
NC(=O)CC(NC(=O)Cc1ccc(Br)cc1)c1ccc(NC2CC3CCC2C3)c([N+](=O)[O-])c1 (stereo not drawn) | inactive | –
CCc1ccc(S(=O)(=O)Nc2cc3c(cc2N2CCCCC2)n(C)c(=O)c(=O)n3C)cc1 | inactive | –
c1ccc(CSc2nnc(-c3ccco3)c(-c3ccco3)n2)cc1 | 31.6 µM (active) | –
Cc1ccc(N)cc1-n1c(C)ccc1C | inactive | –
COc1cc(C(=O)NNC(=O)CN2C(=O)NC3(CCCC3)C2=O)cc(OC)c1OC | inactive | –
CCOC(=O)C1(Cc2ccccc2C)CCCN(S(C)(=O)=O)C1 (stereo not drawn) | inactive | –
O=C(O)CSC(NC(=O)c1cccnc1)(C(F)(F)F)C(F)(F)F | inactive | –
COc1ccc(N2CCN(C(=S)Nc3ccc(S(N)(=O)=O)cc3)CC2)cc1 | inactive | –
COc1ccccc1CN1CCN(C(=O)Cc2ccccc2)CC1 | inactive | –
Oc1cc(O)c2c(c1)OC(c1ccc(O)c(O)c1)C(O)C2 (stereo not drawn) | inactive | –
O=C1CCC/C=C\C[C@@H](CC(=O)N(CCO)Cc2ccccc2)C(=O)NCCO1 | inactive | –
CCCCc1nc2c(=O)[nH]c3ccccc3c2o1 | inactive | –
C[C@H](CO)N1C[C@H](C)[C@@H](CN(C)C(=O)NC2CCCCC2)Oc2ccc(NC(=O)c3ccncc3)cc2C1=O | inactive | –

SMILES | Potency | activity change, negative = inhibition
CC(=O)c1ccc(S(=O)(=O)NC2CC(=O)N(c3ccc4c(c3)OCCO4)C2)cc1 (stereo not drawn) | inactive | –
CCOCCCN(C)C1CCN(C(=O)c2oc3ccccc3c2NC(=O)COc2cccc(C)c2)CC1 | inactive | –
CSCc1cc(N2CCOCC2)nc(SCc2ccc(Cl)cc2Cl)n1 | inactive | –
CC(C)C(=O)NCC(c1cccs1)S(=O)(=O)c1ccc(F)cc1 (stereo not drawn) | inactive | –
CC(=O)c1c(C)[nH]c(C(=O)OCC(=O)Nc2cc(S(=O)(=O)N3CCCCC3)ccc2C)c1C | inactive | –
CCN(CC)C(=O)CSc1nnc(-c2cnccn2)n1-c1ccc(C)cc1 | inactive | –
COc1ccc(C2CC(c3ccc(C)cc3)Nc3nc(N)nn32)cc1 (stereo not drawn) | 3.16 µM (active) | –
CC(C)(C)C1CCC(=O)N2CCC[C@]2(c2ccccc2)C1 (stereo partly drawn) | inactive | –
c1ccc(CCC2=NCCn3cccc32)cc1 | inactive | –
CN1CCN(Cc2nc3cc(NC(=O)COc4ccc([N+](=O)[O-])cc4)ccc3n2C)CC1 | inactive | –
Cc1ccc(S(=O)(=O)/N=C(\CN2CCOCC2)N2CCOCC2)cc1 | inactive | –
Cc1nc([N+](=O)[O-])nn1C12CC3CC(CC(Br)(C3)C1)C2 | inactive | –
CN(c1ccccc1)S(=O)(=O)c1ccc2[nH]c(=O)[nH]c2c1 | inactive | –
COc1ccc2c(c1)c(=Cc1ccc(N(C)C)cc1)c1cc(-c3ccccc3)[n+](C)n12 | 17.8 µM (active) | –
CCCC1(C(=O)OC)NC(c2ccco2)C2C(=O)N(C)C(=O)C21 (stereo not drawn) | inactive | –
COc1ccc(CNC(=O)C[C@H]2C[C@H](C(=O)N3CCOCC3)[C@@]3(C)c4[nH]c5cc(CCC(=O)N(C)C)ccc5c4CCN3C2=O)cc1OC | inactive | –
CC1(C(=O)NCc2ccco2)Cc2c(-c3ccc4c(c3)OCO4)ccnc2O1 (stereo not drawn) | inactive | –
COC(=O)c1ccc(NC(=O)CSc2nncc3ccc(OC)c(OC)c23)cc1 | inactive | –
O=C(CSc1nnc(-c2cccs2)n1Cc1ccccc1)N1CCc2ccccc2C1 | inactive | –
O=C(CN1C(=O)NC2(CCCCCCC2)C1=O)NCc1ccc(F)cc1 | inactive | –
C=C1C2C[C@H](O)C(C)(C)[C@@]2(O)[C@H](O)C[C@]23C[C@@](C)(O)[C@H](CC[C@H]12)[C@H]3O (stereo partly drawn) | inactive | –
C=CCNc1nc(N)c(C(=C(C#N)C#N)c2ccccc2)s1 | inactive | –
COc1ccc(C2(CNC(=O)C(c3ccccc3)c3ccccc3)CCOCC2)cc1OC | inactive | –
O=S(=O)(Nc1cc(S(=O)(=O)N2CCOCC2)ccc1N1CCCC1)c1cccs1 | inactive | –
CC(CC(=O)Nc1ccc(F)cc1F)S(=O)(=O)c1ccc2c(c1)NC(=O)CO2 (stereo not drawn) | inactive | –

SMILES | Potency | activity change, negative = inhibition
CCCN(CCC)S(=O)(=O)c1ccc(C(=O)N2CC3CCC(CC3)C2)cc1 | inactive | –
Cc1ccc(CN2CC(C(=O)N3CCN(S(=O)(=O)c4ccccc4)CC3)CC2=O)cc1 (stereo not drawn) | inactive | –
CC1=C(C(=O)OC(C)(C)C)C(c2ccc(Br)cc2)NC(=O)N1CCCC(=O)O (stereo not drawn) | inactive | –
O=C(NC1CCCC1)C(NS(=O)(=O)c1ccc(Br)s1)c1ccccc1 (stereo not drawn) | inactive | –
CCOc1ccc(NC(=O)CN(C)C(=O)c2cccc(S(=O)(=O)N3CCCC3)c2)cc1OCC | inactive | –
CCCC1CC(C)(C(=O)Cn2[nH]c(=O)ccc2=O)OC1=O (stereo not drawn) | inactive | –
Cc1ncoc1C(=O)NCCC(c1ccccc1)c1ccccc1 | inactive | –
CCOC(=O)C1=C(CC)Nc2ccccc2N=C1NC(=O)c1cccc(S(=O)(=O)N2CCCC2)c1 | inactive | –
CCc1c(C)[nH]c(=S)c(C#N)c1C | inactive | –
Cc1ccccc1NC(=O)COC(=O)c1cc(C)n(C2CC2)c1C | – | 4.53% [at 11.6 µM]
O=C(Nc1ccc2c(c1)nc1n2CCCCC1)c1cc(S(=O)(=O)N2CCOCC2)ccc1Cl | inactive | –
Cc1csc(=O)n1CCC(=O)OCC(=O)Nc1ccc(N2CCOCC2)cc1 | inactive | –
COc1ccc2occ(C(=O)c3ccc(N=C(C)N(C)C)cc3)c2c1 | inactive | –
Cc1ccc(C(=O)NCCc2nnc(SCC(=O)Nc3cccc(C(=O)O)c3)n2C)cc1 | inactive | –
CC(NC(=O)c1ccc(N2CCNCC2)c([N+](=O)[O-])c1)C12CC3CC(CC(C3)C1)C2 (stereo not drawn) | inactive | –
Cc1ccc(-n2ncc(C(=O)NC3CC3)c2C2CCN(C(=O)OC(C)(C)C)CC2)c(C)c1 | inactive | –
CSc1c(SCc2ccccc2)cnn(Cc2ccccc2)c1=O | inactive | –
CC(C)(C)OC(=O)N1CCC(C(=O)Nc2cccc(C(=O)NCCc3ccccc3)c2)CC1 | inactive | –
NC(=O)CCCC1=NS(=O)(=O)c2ccccc2N1 | inactive | –
CS(=O)(=O)c1ccc(Cl)c(NC(=O)COC(=O)c2ncc(Cl)c(Cl)c2Cl)c1 | inactive | –
CC12COC3(C(=O)Nc4ccc(Cl)cn4)CC1CCC32C (stereo not drawn) | inactive | –
O=C(NCCOc1ccccc1F)Nc1ccc(Br)cc1 | inactive | –
O=C(CSc1nnc2ccc(-c3ccncc3)nn12)N1CCCCC1 | inactive | –
COC(=O)c1ccc(OCC(O)CN(CCO)CC(O)Cn2ccc3ccccc32)cc1 (stereo not drawn) | inactive | –
CC(C)CC(=O)N1CCN(Cc2cccc(Cl)c2)CC1 | inactive | –

SMILES | Potency | activity change, negative = inhibition
Cc1ccc([N+](=O)[O-])c(OCCCNCC(C)O)c1 (stereo not drawn) | inactive | –
CCOC(=O)C1CCCN(C(=O)c2ccc(CS(=O)(=O)c3ccc(Br)cc3)o2)C1 (stereo not drawn) | inactive | –
CC(C)C(O)C1CCN(Cc2nc(Cc3ccccc3Cl)no2)CC1 (stereo not drawn) | inactive | –
CCC(=C/c1sc2ccc3ccccc3c2[n+]1C)/C=C1\Sc2ccc3ccccc3c2N1C | 35.5 µM (active) | –
COCCN(C(=O)c1ccco1)c1nnc(-c2ccc(OC)cc2)s1 | inactive | –
CCOC(=O)C1(Cc2ccccc2C(F)(F)F)CCN(C(=O)c2cc(C)n(C)n2)CC1 | inactive | –
O=C(OCC#CCSc1nnc(-c2ccncc2)o1)c1sc2ccccc2c1Cl | inactive | –
OC(c1ccc(Cl)cc1)C(CN1CCOCC1)c1ccccc1 (stereo not drawn) | inactive | –
CC(Sc1nnnn1C1CCCCC1)C(=O)O (stereo not drawn) | inactive | –
COc1ccccc1/C=N/N1CCN(Cc2ccccc2Cl)CC1 | 15.8 µM (active) | –
COc1nc(N(C)C)nc(N2CC(=O)N(CCNS(=O)(=O)c3ccc(C)cc3)C2=N)n1 | inactive | –
CN(C)C(=O)CSc1n[nH]c(-c2ccco2)n1 | inactive | –
CCOc1ccc(OCC)c(NC(=O)C2CCN(S(=O)(=O)c3c(C)noc3C)CC2)c1 | inactive | –
Cn1ccc(=Nc2ccc(NC(=O)c3ccc(N=c4ccn(C)c5ccc([N+](=O)[O-])cc45)cc3)cc2)cc1 | inactive | –
CCCOc1cc(C)c(S(=O)(=O)n2nnc3ccccc32)cc1C | inactive | –
COCCN(CC(=O)Nc1ccccc1C)S(=O)(=O)c1ccc(S(=O)(=O)N2CCCC2)cc1 | inactive | –
COc1ccc(CN2CCC(c3nc4ccc(Cl)cc4[nH]3)CC2)cc1 | inactive | –
CCCCC(O)C1=C[N+](=O)CC=C1 (stereo not drawn) | inactive | –
COc1cc(C(=O)OCC(=O)N(CC(C)C)C2CCS(=O)(=O)C2)ccc1OCC(C)C (stereo not drawn) | inactive | –
CCCCN(C(=O)c1nn(C)c(=O)c2ccccc12)c1c(N)n(CCC)c(=O)[nH]c1=O | inactive | –
COc1cccc(-n2c(=O)c3c(C)c(C(=O)N(C)C)sc3n(CC(=O)NCCc3ccc(OC)c(OC)c3)c2=O)c1 | inactive | –
CCCN(CCC)CC(O)COc1ccccc1C(=O)Nc1ccccc1 (stereo not drawn) | inactive | –
O=C(Nc1ccc(N2CCN(C(=O)c3cccs3)CC2)cc1)c1cccnc1Cl | inactive | –
